We go through three molecules from ChEMBL document CHEMBL1961873, “Compounds: GSK PKIS; Assays: Nanosyn kinase panel” (2012).

In test [1] the target is T1, Mitogen-activated protein kinase 12 (Homo sapiens) (UniProt P53778).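 Further: values are averaged p38gamma kinase inhibition readings, compounds tested at 1 µM.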
T1 sequence (whole entry): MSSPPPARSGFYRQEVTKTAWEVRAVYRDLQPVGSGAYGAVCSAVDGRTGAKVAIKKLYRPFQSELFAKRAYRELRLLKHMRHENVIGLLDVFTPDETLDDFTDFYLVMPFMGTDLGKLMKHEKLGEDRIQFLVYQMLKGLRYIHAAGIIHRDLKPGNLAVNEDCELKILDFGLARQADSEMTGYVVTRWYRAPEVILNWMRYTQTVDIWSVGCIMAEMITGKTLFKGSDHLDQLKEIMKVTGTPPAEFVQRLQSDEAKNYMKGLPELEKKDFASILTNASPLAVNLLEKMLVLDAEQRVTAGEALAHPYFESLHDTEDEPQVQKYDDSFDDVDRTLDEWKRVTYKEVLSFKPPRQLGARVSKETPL
Particulars: at 1 µM.

For test [2], the target named is SRSF protein kinase 1 (Homo sapiens) (UniProt Q96SB4). The conditions noted are these: at 0.1 µM.
The target is the same in test [3]. Particulars: at 1 µM.
The target of test [4] is Phosphatidylinositol 4,5-bisphosphate 3-kinase catalytic subunit alpha isoform (Homo sapiens) (UniProt P42336). The conditions noted are these: at 0.1 µM.
Test [5] shares this target. Particulars: at 1 µM.
For test [6], the target named is T2, Phosphatidylinositol 4,5-bisphosphate 3-kinase catalytic subunit delta isoform (Homo sapiens) (UniProt O00329).
T2 sequence (whole entry): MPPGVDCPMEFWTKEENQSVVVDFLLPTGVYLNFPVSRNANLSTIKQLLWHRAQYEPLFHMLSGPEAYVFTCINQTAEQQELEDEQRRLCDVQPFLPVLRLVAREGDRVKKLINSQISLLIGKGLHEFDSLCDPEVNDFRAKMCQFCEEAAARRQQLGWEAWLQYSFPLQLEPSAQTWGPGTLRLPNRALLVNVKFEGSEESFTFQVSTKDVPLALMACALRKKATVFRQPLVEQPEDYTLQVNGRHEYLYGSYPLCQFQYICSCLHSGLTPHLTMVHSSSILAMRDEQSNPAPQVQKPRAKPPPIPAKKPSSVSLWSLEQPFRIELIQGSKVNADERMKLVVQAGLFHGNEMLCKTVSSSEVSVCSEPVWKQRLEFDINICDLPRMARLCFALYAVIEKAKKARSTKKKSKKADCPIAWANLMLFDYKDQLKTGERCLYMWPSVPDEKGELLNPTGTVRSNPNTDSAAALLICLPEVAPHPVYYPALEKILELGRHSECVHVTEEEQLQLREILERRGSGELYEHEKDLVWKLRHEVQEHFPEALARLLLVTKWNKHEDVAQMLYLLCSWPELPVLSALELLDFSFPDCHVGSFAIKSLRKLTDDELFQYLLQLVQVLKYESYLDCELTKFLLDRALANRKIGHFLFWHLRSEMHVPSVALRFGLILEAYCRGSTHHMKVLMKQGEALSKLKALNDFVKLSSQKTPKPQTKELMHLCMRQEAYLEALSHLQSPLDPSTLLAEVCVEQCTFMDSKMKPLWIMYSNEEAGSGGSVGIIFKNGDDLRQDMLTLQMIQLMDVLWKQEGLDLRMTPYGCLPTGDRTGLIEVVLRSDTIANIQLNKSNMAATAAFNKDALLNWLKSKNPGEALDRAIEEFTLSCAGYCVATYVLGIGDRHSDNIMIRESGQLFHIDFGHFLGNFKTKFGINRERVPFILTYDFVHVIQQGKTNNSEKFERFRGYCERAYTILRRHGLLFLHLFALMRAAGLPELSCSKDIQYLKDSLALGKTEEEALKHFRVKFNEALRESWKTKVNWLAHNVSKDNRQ
Particulars: at 0.1 µM.

Test [7] has as its target T2, Phosphatidylinositol 4,5-bisphosphate 3-kinase catalytic subunit delta isoform (Homo sapiens). Particulars: at 1 µM.
Test [8] addresses Phosphatidylinositol 4-kinase beta (Homo sapiens) (UniProt Q9UBF8). Particulars: at 0.1 µM.
For test [9] the target is unchanged. Particulars: at 1 µM.
The target of test [10] is Sphingosine kinase 1 (Homo sapiens) (UniProt Q9NYA1). Particulars: at 0.1 µM.
For test [11] the target is unchanged. Particulars: at 1 µM.
Test [12] deals with T3, Sphingosine kinase 2 (Homo sapiens) (UniProt Q9NRA0).
T3 sequence (whole entry): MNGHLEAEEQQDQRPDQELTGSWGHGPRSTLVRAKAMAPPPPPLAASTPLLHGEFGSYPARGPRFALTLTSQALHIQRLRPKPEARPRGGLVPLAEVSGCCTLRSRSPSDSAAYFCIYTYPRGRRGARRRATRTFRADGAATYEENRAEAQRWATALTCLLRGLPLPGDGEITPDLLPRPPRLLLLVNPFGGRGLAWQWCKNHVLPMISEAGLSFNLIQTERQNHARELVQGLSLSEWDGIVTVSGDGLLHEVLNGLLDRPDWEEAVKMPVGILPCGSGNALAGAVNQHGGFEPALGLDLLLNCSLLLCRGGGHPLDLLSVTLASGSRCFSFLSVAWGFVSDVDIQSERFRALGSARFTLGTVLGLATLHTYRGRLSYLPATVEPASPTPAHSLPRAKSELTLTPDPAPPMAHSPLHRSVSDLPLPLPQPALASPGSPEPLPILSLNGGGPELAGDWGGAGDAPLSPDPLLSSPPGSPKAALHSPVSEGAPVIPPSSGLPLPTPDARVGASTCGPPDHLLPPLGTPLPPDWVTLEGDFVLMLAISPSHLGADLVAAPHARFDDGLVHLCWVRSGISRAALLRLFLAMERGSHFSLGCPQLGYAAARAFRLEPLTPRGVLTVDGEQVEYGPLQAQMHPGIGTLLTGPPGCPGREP
The conditions noted are these: at 0.1 µM.

Test [13] addresses T3, Sphingosine kinase 2 (Homo sapiens). The conditions noted are these: at 1 µM.
For test [14], the target named is Casein kinase II subunit alpha (Homo sapiens) (UniProt P68400). Particulars: at 0.1 µM.
Test [15] has the same target. The conditions noted are these: at 1 µM.
The target in test [16] is T4, Inhibitor of nuclear factor kappa-B kinase subunit alpha (Homo sapiens) (UniProt O15111).
T4 sequence (whole entry): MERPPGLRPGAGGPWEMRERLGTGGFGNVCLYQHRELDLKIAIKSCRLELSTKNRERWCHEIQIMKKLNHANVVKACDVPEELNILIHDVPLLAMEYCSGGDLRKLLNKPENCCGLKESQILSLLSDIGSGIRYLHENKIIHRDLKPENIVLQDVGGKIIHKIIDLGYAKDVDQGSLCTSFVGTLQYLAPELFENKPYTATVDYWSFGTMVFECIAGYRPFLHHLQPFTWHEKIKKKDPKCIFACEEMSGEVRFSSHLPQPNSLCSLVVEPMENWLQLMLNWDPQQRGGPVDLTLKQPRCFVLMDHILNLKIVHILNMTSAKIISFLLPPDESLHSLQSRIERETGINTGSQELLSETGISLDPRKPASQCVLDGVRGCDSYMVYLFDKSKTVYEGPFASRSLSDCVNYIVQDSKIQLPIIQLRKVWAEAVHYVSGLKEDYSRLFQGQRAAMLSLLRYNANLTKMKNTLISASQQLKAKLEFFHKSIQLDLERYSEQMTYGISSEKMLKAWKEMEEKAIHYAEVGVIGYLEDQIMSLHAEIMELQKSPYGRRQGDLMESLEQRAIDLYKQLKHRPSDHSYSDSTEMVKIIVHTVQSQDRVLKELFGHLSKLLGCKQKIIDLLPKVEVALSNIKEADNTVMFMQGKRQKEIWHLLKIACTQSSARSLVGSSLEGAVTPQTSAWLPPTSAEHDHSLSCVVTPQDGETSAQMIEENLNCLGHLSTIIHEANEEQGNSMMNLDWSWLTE
The conditions noted are these: at 0.1 µM.

Test [17] deals with T4, Inhibitor of nuclear factor kappa-B kinase subunit alpha (Homo sapiens). Particulars: at 1 µM.
Test [18] addresses T5, Inhibitor of nuclear factor kappa-B kinase subunit beta (Homo sapiens) (UniProt O14920).
T5 sequence (whole entry): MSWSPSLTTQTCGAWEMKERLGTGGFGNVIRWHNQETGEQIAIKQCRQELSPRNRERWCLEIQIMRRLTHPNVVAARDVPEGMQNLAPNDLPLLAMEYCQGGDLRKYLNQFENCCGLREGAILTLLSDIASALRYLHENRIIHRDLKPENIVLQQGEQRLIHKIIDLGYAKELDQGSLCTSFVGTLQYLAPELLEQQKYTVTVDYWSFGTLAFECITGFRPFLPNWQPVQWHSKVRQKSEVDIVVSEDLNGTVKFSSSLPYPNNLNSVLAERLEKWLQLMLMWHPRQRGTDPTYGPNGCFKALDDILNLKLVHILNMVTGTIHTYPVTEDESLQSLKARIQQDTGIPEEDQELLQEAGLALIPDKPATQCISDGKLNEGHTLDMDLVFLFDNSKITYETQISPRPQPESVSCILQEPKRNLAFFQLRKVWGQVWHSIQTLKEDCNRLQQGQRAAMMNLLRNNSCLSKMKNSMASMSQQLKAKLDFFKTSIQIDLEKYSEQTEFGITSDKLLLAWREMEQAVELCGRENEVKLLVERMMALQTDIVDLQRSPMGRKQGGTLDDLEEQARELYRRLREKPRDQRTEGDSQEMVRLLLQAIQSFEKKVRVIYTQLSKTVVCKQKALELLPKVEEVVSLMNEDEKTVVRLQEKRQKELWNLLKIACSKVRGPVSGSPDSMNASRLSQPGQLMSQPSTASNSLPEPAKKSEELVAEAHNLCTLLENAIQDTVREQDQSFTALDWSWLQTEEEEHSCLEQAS
The conditions noted are these: at 0.1 µM.

In test [19] the target is T5, Inhibitor of nuclear factor kappa-B kinase subunit beta (Homo sapiens). Particulars: at 1 µM.
Test [20] concerns the target T6, Inhibitor of nuclear factor kappa-B kinase subunit epsilon (Homo sapiens) (UniProt Q14164).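 Further: mean inhibition of IKKε reported, from the GSK PKIS dataset.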
T6 sequence (whole entry): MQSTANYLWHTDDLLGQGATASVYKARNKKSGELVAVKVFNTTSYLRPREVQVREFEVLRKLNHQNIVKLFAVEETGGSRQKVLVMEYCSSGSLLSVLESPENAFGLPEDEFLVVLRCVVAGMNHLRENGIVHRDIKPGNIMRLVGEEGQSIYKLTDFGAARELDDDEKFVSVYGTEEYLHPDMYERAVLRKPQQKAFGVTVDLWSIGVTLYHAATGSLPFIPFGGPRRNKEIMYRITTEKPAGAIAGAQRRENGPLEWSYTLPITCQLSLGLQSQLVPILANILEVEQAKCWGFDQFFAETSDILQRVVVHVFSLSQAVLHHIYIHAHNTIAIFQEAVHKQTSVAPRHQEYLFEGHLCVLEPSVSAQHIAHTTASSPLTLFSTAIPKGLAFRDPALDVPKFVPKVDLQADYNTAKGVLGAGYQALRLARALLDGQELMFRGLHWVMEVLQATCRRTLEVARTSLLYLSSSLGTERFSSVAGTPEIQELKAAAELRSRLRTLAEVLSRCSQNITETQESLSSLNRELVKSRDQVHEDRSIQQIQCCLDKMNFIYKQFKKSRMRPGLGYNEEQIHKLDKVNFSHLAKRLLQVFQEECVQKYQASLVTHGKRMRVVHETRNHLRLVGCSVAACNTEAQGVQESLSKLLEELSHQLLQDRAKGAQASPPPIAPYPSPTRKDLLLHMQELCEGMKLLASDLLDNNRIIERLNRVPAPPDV
The conditions noted are these: at 0.1 µM.

Chain of Sphingosine kinase 1 (Homo sapiens) (Q9NYA1 whole entry): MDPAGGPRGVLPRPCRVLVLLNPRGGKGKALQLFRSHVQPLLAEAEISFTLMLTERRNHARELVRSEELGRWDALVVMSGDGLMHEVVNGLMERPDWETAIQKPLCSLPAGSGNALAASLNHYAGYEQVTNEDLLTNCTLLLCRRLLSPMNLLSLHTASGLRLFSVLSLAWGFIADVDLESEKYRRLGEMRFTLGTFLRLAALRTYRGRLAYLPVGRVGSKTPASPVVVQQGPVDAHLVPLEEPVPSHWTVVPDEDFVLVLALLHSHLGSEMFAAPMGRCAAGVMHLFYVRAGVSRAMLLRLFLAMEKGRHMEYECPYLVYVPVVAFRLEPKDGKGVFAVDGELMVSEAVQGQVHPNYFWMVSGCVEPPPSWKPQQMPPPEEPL
Chain of Phosphatidylinositol 4,5-bisphosphate 3-kinase catalytic subunit alpha isoform (Homo sapiens) (P42336 whole entry, canonical isoform): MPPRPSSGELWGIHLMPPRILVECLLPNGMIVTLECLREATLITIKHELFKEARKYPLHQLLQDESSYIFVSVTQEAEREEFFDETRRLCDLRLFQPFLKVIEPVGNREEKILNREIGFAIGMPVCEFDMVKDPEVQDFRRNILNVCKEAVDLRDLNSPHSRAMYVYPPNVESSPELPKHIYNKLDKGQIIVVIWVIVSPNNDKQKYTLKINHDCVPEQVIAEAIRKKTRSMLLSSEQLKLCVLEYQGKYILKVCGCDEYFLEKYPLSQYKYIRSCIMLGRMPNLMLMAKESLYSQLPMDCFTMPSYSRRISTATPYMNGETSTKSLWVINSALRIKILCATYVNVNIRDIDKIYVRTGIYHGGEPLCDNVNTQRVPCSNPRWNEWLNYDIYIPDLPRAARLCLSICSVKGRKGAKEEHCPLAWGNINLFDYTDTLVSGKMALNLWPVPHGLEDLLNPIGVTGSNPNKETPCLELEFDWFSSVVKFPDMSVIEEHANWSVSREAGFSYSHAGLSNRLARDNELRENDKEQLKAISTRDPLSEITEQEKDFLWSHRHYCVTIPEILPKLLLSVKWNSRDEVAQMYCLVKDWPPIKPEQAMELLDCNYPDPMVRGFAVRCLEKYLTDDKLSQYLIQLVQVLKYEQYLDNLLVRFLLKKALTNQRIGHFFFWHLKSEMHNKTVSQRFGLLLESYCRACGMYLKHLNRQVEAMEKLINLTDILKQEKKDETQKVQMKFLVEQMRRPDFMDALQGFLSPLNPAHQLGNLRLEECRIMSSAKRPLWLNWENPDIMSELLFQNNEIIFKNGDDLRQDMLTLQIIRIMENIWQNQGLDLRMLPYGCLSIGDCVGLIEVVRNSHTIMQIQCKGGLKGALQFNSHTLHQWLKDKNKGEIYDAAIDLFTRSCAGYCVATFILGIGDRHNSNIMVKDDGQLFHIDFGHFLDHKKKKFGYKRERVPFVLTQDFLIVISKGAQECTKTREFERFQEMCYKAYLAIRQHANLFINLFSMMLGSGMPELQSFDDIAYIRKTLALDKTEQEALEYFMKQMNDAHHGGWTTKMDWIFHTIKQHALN
Chain of SRSF protein kinase 1 (Homo sapiens) (Q96SB4 whole entry): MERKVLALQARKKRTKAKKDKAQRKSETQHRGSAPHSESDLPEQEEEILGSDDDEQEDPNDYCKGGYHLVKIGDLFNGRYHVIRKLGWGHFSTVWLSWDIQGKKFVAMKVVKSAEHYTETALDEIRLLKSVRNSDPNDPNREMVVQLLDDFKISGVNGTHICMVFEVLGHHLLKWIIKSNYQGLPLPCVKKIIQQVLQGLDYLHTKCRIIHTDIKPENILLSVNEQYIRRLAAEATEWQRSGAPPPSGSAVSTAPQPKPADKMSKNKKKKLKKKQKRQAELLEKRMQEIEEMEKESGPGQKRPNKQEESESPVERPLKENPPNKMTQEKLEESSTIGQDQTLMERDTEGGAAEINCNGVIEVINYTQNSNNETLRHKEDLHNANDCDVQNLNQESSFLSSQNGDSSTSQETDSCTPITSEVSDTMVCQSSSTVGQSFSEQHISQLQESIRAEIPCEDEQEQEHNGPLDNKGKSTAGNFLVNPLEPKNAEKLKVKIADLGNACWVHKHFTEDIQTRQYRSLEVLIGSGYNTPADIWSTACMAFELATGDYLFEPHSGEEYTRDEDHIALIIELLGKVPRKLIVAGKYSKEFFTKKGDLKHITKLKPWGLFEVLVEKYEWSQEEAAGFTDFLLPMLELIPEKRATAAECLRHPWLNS
Chain of Phosphatidylinositol 4-kinase beta (Homo sapiens) (Q9UBF8 2-816 limits assumed): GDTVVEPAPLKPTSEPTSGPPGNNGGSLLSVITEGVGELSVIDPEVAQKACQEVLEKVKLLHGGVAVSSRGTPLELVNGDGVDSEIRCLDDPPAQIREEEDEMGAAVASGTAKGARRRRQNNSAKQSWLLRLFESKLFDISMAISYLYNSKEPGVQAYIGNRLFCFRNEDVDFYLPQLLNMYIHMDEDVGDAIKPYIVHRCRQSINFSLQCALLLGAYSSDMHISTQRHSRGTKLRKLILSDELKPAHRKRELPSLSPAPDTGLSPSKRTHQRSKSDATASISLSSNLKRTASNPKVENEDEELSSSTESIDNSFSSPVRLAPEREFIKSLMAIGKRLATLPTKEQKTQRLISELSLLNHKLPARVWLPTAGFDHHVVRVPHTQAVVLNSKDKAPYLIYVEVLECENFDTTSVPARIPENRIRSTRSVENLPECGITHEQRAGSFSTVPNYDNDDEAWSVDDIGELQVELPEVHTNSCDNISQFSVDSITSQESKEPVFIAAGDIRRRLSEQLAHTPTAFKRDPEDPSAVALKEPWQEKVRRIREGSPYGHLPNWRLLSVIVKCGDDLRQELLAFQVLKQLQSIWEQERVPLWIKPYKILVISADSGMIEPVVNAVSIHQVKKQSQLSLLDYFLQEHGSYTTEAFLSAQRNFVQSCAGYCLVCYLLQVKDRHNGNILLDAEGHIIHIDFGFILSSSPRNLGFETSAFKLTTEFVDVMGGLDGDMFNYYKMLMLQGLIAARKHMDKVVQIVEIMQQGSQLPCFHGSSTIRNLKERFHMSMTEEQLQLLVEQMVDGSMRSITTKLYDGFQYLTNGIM
Chain of Casein kinase II subunit alpha (Homo sapiens) (P68400 whole entry, looked up): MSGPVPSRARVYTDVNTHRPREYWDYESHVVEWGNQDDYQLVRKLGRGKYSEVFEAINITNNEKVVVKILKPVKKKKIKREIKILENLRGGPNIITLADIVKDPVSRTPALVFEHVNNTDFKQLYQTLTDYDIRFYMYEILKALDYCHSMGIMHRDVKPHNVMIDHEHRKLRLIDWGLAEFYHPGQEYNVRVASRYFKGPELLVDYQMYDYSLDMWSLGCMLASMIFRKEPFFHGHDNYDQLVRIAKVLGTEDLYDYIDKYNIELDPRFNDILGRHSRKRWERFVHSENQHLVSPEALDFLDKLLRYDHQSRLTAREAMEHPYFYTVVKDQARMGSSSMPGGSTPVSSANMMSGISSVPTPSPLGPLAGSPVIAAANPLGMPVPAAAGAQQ

Consider `CC(C)=Cc1cccc2c1/C(=N/Nc1ccc(S(N)(=O)=O)cc1)C(=O)N2`, for which the inhibition in test [1] is -0.16%; in [2], 0.13%; in test [3] it was 2.55%; in [4] it was 0.06%; in [5], 1.06%; in [6], 0.23%. In addition, the inhibition in test [7] is 1.67%; in test [8], 1.78%; in test [9] it was 3.22%; in test [10] it was 2.28%; in test [11] it was 3.96%; in [12], 0.66%. The inhibition in test [13] turned out to be 0.76%; in [14] it was 1.84%; in [15], 10.6%; in [16], 3.49%; in test [17], 3%; in test [18] it was 1.01%. In addition, the values for the inhibition in test [19] and in [20] were 2.88% and 5.72%, respectively.

As to `Nc1ncnc2occ(-c3ccc(NC(=O)Nc4cccc(C(F)(F)F)c4)cc3)c12`, the inhibition in test [1] was found to be 37.5%; in test [2], 1.49%; in test [3], 18.5%; in test [4] it was 4.75%; in test [5], 4.88%; in test [6], 1.25%. For the same molecule, the inhibition in test [7] was 4.92%; in [8], -1.39%; in test [9], 1.22%; in test [10] it was 0.57%; in test [11] it was -6.26%; in test [12], 0.27%. The inhibition was found to be 1.95% in [13]; 7.18% in test [14]; 4.76% in [15]; 6.44% in [16]; 11.1% in test [17]; 6.2% in test [18]. Also, the inhibition in test [19] was found to be 7.53%; in test [20], 8.03%.

`Cc1nn(C)c2cc(N(C)c3ccnc(Nc4cccc(S(N)(=O)=O)c4)n3)ccc12`: the inhibition in [1] is 2.2%; in [2] it was -1.51%; in test [3] it was -1.14%; in [4], 6.6%; in test [5], 30.8%; in test [6], 10.5%. Also, the inhibition in [7] was 53.8%; in test [9], -0.74%; in test [10], -0.2%; in test [11], 1.31%; in test [12] it was 0.44%; in test [13], 0.14%. The inhibition in test [14] was determined as 2.59%; in test [15] it was 1.94%; in test [16], 2.21%; in test [17], 3.6%; in test [18], 4.27%; in test [19], 4.54%. In addition, the inhibition in [20] was determined as 4.1%.

For orientation: inhibition means the relative decrease from the control value, in per cent.
